Compound activity deposited in PubChem by several laboratories.
The list is not random: actives were taken first. Their share in the collection is about 2.3%.
DNA FID counter – fluorescent intercalator displacement, NS3 helicase counter-screen | hit rate 0.17% among 290,000 | inhibition, % at 7.9 µM | AID 1845 | DNA fluorescent intercalator displacement, fluorescence; in the data active = inhibition above about 37%;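 note: higher means more ethidium bromide displaced from hairpin DNA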
M18AAP inhibitor – blocks P. falciparum M18 aspartyl aminopeptidase; recombinant PfM18AAP, H-Glu-NHMec fluorogenic cleavage; inhibition, % at 7.35 µM; hit rate 1.2% among 290,000;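 active = inhibition above the campaign mean inhibition over all tested compounds plus 3 SD, cut at about 28% in these data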
Kir21 inh – inhibitors of mouse Kir2.1 inward-rectifier potassium channel | P35561 | HEK293-Kir2.1, FluxOR thallium flux fluorescence; hits give low values | B-score at 10 µM | hit rate 0.85% among 310,000 | AID 1672;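 active = fluorescence ratio B-score at or below minus 3 SD of library scores, with starting-brightness B-score within 2 SD, cut at about -4.2 in these data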;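 note: channel flux triggered by added potassium and thallium sulfate stimulus; B-score of peak minus minimum fluorescence over baseline after thallium stimulus; more negative B-score means stronger Kir2.1 block with less thallium influx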
Rce1 inh – yeast Ras-converting enzyme inhibition; yeast membranes, quenched prenylated peptide cleavage fluorescence; AID 2563; hit rate 0.27% among 290,000; calls only;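 active = fall in fluorescence gain of 50% or more versus controls, with final raw signal at or below 3038400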
Target sequence (Q03530 whole entry, looked up): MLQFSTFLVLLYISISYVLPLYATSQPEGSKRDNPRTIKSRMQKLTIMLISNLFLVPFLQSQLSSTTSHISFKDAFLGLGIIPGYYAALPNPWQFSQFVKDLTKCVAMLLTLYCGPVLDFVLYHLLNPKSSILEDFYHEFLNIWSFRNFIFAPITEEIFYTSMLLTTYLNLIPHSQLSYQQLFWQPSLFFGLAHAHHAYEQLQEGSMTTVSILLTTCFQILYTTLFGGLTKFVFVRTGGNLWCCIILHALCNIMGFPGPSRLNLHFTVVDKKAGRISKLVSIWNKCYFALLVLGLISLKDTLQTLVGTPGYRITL
Of the large screens only hits and unclear results are named; the others gave an inactive call.

Cc1ccc(CNCC(O)(c2ccccc2)c2ccc(F)cc2)cc1 (configuration not stated)	Kir21 inh -8.9
CCc1ccc(OCCOCC(O)CN2CCN(Cc3ccc(Cl)cc3)CC2)cc1 (configuration not stated)	Kir21 inh -9.1
Cc1ccc(NC(=S)NCCc2ccccc2)c(C)c1	Kir21 inh -5.12
NC(=O)c1sc2nc3c(c(-c4ccco4)c2c1N)CCCC3	none
Cc1nnc(Sc2cc(NCCCO)c([N+](=O)[O-])c3nonc23)s1	Kir21 inh -7.1
Cc1ncc(CN2CCCC(C(=O)Nc3ccc(-c4cccc(F)c4)cc3)C2)n1C (configuration not stated)	Kir21 inh -4.3
O=C(CC(Cc1ccccc1)c1ccco1)NC1CCCCC1 (configuration not stated)	none
O=C(CCCSc1ccccc1)Nc1nc(-c2ccco2)c(-c2ccco2)s1	none
Cc1ccc(CNCC(O)(c2ccc(F)cc2)c2ccc(F)cc2)cc1	none
CCOC(=O)c1c(-n2c(C)cc(C=O)c2C)sc2c1CCCC2	Kir21 inh -4.59
CCC(C)c1ccccc1NC(=O)CN1CCN(C/C=C/c2ccccc2)CC1 (configuration not stated)	Kir21 inh -4.5
COc1ccccc1CNCC(O)(c1ccc(F)cc1)c1ccc(F)cc1	Kir21 inh -5.9
O=C(c1cc2cc(Cl)ccc2[nH]1)N1CCN(Cc2ccc3c(c2)OCO3)CC1	none
O=[N+]([O-])c1ccc(N2CCNCC2)cc1Sc1nc2ccccc2[nH]1	DNA FID counter 40
O=c1c2[nH]c3ccccc3c2ncn1C1CCCCC1	none
CC(=O)Oc1ccc(C(=O)Nn2cnnc2)cc1	none
O=C(CCl)Nc1nc(-c2ccco2)c(-c2ccco2)s1	M18AAP inhibitor 36
Cc1cc(C)cc(C(=O)Nn2cnnc2)c1	M18AAP inhibitor 31
CCn1c(/C=C/Nc2ccccc2)[n+](CC)c2cc(Cl)c(Cl)cc21	Kir21 inh -7
CC1CC(C)(C)N(C(=O)CN2CCN(C)CC2)c2ccccc21 (configuration not stated)	none
CCCC(=O)OCCNc1cc(Sc2nccn2C)c2nonc2c1[N+](=O)[O-]	Kir21 inh -6.3
O=C(Cc1noc2ccccc12)NNC(=S)Nc1ccccc1	M18AAP inhibitor 30
Clc1ccc2[nH]c3c(c2c1)CNCC3	none
CCCCNC(=O)c1ccc2c(c1)N(CC)C(=O)CS2	none
C=CCNCCCOc1ccc(C)cc1Br	none
Cc1cc(C)cc(OCc2nnc(SCC(=O)N3CCCCC3)o2)c1	none (no result: Rce1 inh)
COC(=O)CC(NC(=S)NC(=O)c1ccccc1)c1ccc(Br)cc1 (configuration not stated)	none
COc1ccc(Br)cc1C(=O)Nc1cc(C)cc(C)c1	Rce1 inh active
CCOc1ccc(Nc2ccnc3cc(Cl)ccc23)cc1	none
CCN(CC)CCNC(=O)c1cn(CC)c2cc(N3CCN(C)CC3)c(F)cc2c1=O	DNA FID counter 38
CCN(c1ccccc1)S(=O)(=O)c1ccc(Cl)nc1	Kir21 inh -4.3
Clc1ccc(CNc2ccc(CNc3ncn[nH]3)cc2)cc1	M18AAP inhibitor 37
CCOc1ccc(CCNC(=O)COC(=O)c2cccs2)cc1OCC	none
CCN(CC)CCNC(=S)Nc1ccc2nc(N3CCOCC3)cc(C)c2c1	none
O=C(Nc1cc(S(=O)(=O)N2CCCCC2)ccc1Oc1ccccc1)C1=COCCO1	none
C/C=C(/C)C(=O)O[C@H]1[C@@H](O)c2c(ccc3ccc(=O)oc23)OC1(C)C	Rce1 inh active
CCONC(=NC)c1nonc1N	none
COc1ccc(S(=O)(=O)NCC2CCCN(Cc3cn(C)nc3C)C2)cc1 (configuration not stated)	none
COc1ccc2noc3c2c1C(=O)c1ccccc1-3	none (no result: DNA FID counter, M18AAP inhibitor)
Cc1ccc2c(c1)Sc1c(ccc3ccccc13)N2	M18AAP inhibitor 28
NC(=O)Nc1ccc(C(=O)OCC(=O)Nc2ccc(Cl)cn2)cc1	none
CCOc1ccccc1CNC(=O)CCc1cn(CC)c2ccccc12	Kir21 inh -5.9
Nc1nc(=S)c2ncn(C3CCCC3)c2[nH]1	M18AAP inhibitor 36
CCc1ccccc1-n1c(-c2ccncc2)n[nH]c1=S	M18AAP inhibitor 30
Cc1ccccc1N=Cc1cccc(O)c1O	M18AAP inhibitor 29.8
COc1ccc(C(=O)NC(=O)COC(=O)c2ccc3ncsc3c2)cc1	none
O=C(c1nc2ccccn2c1CN1CCCC(OCc2ccccc2)C1)N1CCCC1 (configuration not stated)	none
CCN=c1scc(C)n1/N=C/c1cc(Br)c(O)c(Br)c1	M18AAP inhibitor 30
O=C1C([N+](=O)[O-])=C(O)c2cccc3cccc1c23	M18AAP inhibitor 32
O=C1c2ccccc2-c2onc3ccc(NCCCn4ccnc4)c1c23	DNA FID counter 69
O=C1CN(S(=O)(=O)c2ccc([N+](=O)[O-])cc2)CC(=O)N1	Rce1 inh active
COc1ccc(OC)c(CCNC(=O)CCc2cn(C)c3ccccc23)c1	Kir21 inh -5.6
O=C(COC(=O)c1ccc(S(=O)(=O)N2CCCC2)cc1)NCc1ccccc1	Rce1 inh active
O=C(c1ccc(NC2=NC3CS(=O)(=O)CC3S2)cc1)N1CCN(c2ccc([N+](=O)[O-])cc2)CC1 (configuration not stated)	none
COc1ccccc1C(=O)NN(C)C1=NS(=O)(=O)c2ccccc21	none
O=C1CSC(c2ccccc2)N1CCc1ccccc1 (configuration not stated)	Kir21 inh -4.2
c1ccc(CN2CCC(Nc3nc(-c4cccs4)nc4ccccc34)CC2)cc1	DNA FID counter 59
Cc1c(C)n2c(SCC(=O)N3CCN(c4ccccc4)CC3)nnc2[nH]c1=O	none (no result: DNA FID counter, M18AAP inhibitor)
Cc1cc(C)c(S(=O)(=O)N2CCN(CCN3C(=O)c4cccc5cccc(c45)C3=O)CC2)cc1[N+](=O)[O-]	none (no result: Kir21 inh, Rce1 inh)
CC(N=Cc1cccc(O)c1O)c1ccccc1 (configuration not stated)	M18AAP inhibitor 30.9
CNCCCC1Sc2ccccc2Oc2ccccc21 (configuration not stated)	Kir21 inh -6
Cc1ccc(C(OCCN(C)C)c2cccc(C(F)(F)F)c2)cc1 (configuration not stated)	Kir21 inh -5.2
CC(CCc1ccccc1)NC(=O)CCc1cn(C)c2ccccc12 (configuration not stated)	Kir21 inh -5.6
NC(=O)C1(c2ccccc2)OC1c1ccccc1 (configuration not stated)	none (no result: DNA FID counter, M18AAP inhibitor)
CC(C)c1c(C(=O)N/N=C/c2cccc3ccccc23)nnn1-c1nonc1N	Rce1 inh active
CCCCN(CC)CCCNC(=S)Nc1ccc2nc(N3CCN(CC)CC3)cc(C)c2c1	DNA FID counter 52
COc1ccc(CNCC(O)(c2ccccc2)c2ccccc2)cc1OC	none
COc1cc(/C=N/N=C(N)N)ccc1OCc1ccccc1Cl	Kir21 inh -15.6
CCN(CC)C(=O)c1ccccc1NC(=O)CN1C(=O)c2ccccc2S1(=O)=O	none
CC(=O)Oc1c(I)cc(I)cc1C(=O)Nc1ccc(Cl)cc1	none
N#CC1=C(SCc2ccccc2)NC(=O)CC1c1cccc(O)c1 (configuration not stated)	none
COc1ccccc1CNCc1ccc(C)cc1	none
NC(=NCCc1c[nH]c2ccccc12)NC(=O)c1ccc(F)cc1	Kir21 inh -7.23
CCN1/C(=C/c2sc(-c3ccccc3C)c[n+]2C)Sc2ccccc21	Kir21 inh -7.61
